Measured values reported in PubChem BioAssay (NCI).
This is part of a sample that, as a whole, favours compounds with a hit. Of some 83,000 tested, about 20% had one in any assay.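 The endpoint reported here, percent growth, reads 100 for growth as untreated, 0 for no net growth and -100 for all cells dead.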 A number with no mark means an inactive call. Activity calls are given as the source filed them. How the source made its calls: active means growth percent below 10; inactive means the rest.

How the values were obtained:
Assay in all cases: NCI-60 one-dose screen, 48 h (100 = growth as untreated, 0 = no growth, -100 = all killed)
Settings in all cases: 10 µM unless noted
[1] = system: NCI-H23 lung
[2] = system: NCI-H226 lung
[3] = system: NCI-H322M lung
[4] = system: HOP-62 NSCLC
[5] = system: NCI-H460 lung
[6] = system: HOP-92 NSCLC
[7] = system: NCI-H522 lung
[8] = system: A549/ATCC NSCLC
[9] = system: 786-0 renal
[10] = system: DU-145 prostate
[11] = system: K-562 leukemia
[12] = system: MALME-3M melanoma
[13] = system: MDA-MB-231 breast
[14] = system: RXF 393 renal
[15] = system: SF-268 CNS
[16] = system: SF-295 CNS
[17] = system: SF-539 CNS
[18] = system: UACC-257 melanoma
[19] = system: M14 melanoma

| SMILES | growth [1] | growth [2] | growth [3] | growth [4] | growth [5] | growth [6] | growth [7] | growth [8] | growth [9] | growth [10] | growth [11] | growth [12] | growth [13] | growth [14] | growth [15] | growth [16] | growth [17] | growth [18] | growth [19] |
| --- | --- | --- | --- | --- | --- | --- | --- | --- | --- | --- | --- | --- | --- | --- | --- | --- | --- | --- | --- |
| COc1cccc(-c2nc3sccn3c2-c2ccnc(NCCNS(=O)(=O)c3c(Cl)cccc3Cl)c2)c1 | 60.2% | 57.4% | 87.4% | 88.4% | 61% | 43% | 60.5% | 47.1% | 62.6% | 63% | 29.3% | 77.8% | 76.7% | 69.9% | 26.1% | 60.7% | 85.9% | 85.1% | 57.7% |
| Nc1ccc(CCCCc2ccccc2)c(Cl)c1 | 101% | 96.8% | 85% | 105% | 102% | 53.1% | 71.1% | 81.2% | 88.9% | 103% | 90.1% | 106% | 91.2% | 90.3% | 83% | 104% | 91.2% | 89% | 103% |
| COc1ccc(C(=O)/C=C/C23c4ccccc4C(c4ccccc42)C2C(=O)NC(=O)C23)cc1 (configuration not stated) | 88.1% | 99.7% | 92.4% | 96.4% | 96.2% | 103% | 87% | 90.7% | 103% | 97.4% | 86.3% | 98% | 94.9% | 95.9% | 90.5% | 106% | 89.9% | 89.4% | 105% |
| O=C1CCC(N2C(=O)c3cccc(NCCCC4CCN(CCNC(=O)c5cc6c(o5)C(=O)c5ccccc5C6=O)CC4)c3C2=O)C(=O)N1 (configuration not stated) | -59.6% (active) | -69.2% (active) | -98.8% (active) | -52.9% (active) | -71.1% (active) | 49% | -51.7% (active) | -41.9% (active) | -26.2% (active) | -94.9% (active) | 2.99% (active) | -99.2% (active) | -25.2% (active) | -52.9% (active) | -32.7% (active) | -95.2% (active) | -99.1% (active) | -85.5% (active) | -83.2% (active) |
| CCO/C=N/C1=C(C#N)C(c2ccc(OC)cc2)c2c(c3ccccc3n(C)c2=O)O1 (configuration not stated) | 101% | 95.2% | 101% | 91.5% | 105% | 101% | 90.2% | 97.8% | 105% | 106% | 102% | 96.5% | 101% | 104% | 99.2% | 101% | 98.6% | 102% | 103% |
| O=C(Nc1ccccc1Cl)OCCN1CCOCC1 | 99.7% | 99% | 98.7% | 106% | 109% | 85.6% | 64.5% | 98.5% | 88.7% | 109% | 90.6% | 114% | 111% | 114% | 107% | 103% | 105% | 105% | 90.7% |
| COc1cc(/C=C2\C=C(c3ccccc3)N(CCc3ccccc3)C2=O)cc(OC)c1OC | 74.1% | 67.6% | 70.1% | 61.6% | 76.1% | 41.3% | 65.7% | 70.4% | 11.7% | 73.8% | 94.2% | 50.1% | 5.9% (active) | 72.3% | 44.7% | 53.3% | -17.2% (active) | 88.2% | 73.6% |
| CCN(CC)N=Nc1nn(C(=O)Nc2ccc(Cc3ccccc3)cc2)c2ccc(Cl)cc12 | 90.4% | 84% | 82.5% | 86.9% | 25.7% | 102% | 67.3% | 67.7% | 59.5% | 70.5% | 22.3% | 139% | 102% | 116% | 76% | 8.57% (active) | 77.7% | 55.5% | 22% |
